In the library only some 3.5% were active in any assay of this set; here they are far more common.
GPR151 ag: human GPR151 activation; Q8TDV0; PathHunter beta-arrestin GPR151 cells, luminescence; activation, % at 11.2 µM; 650,000 compounds, 1% hits; in the data active means activation above about 4.9%;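 further: 0% = median of compound wells and 100% = cells with positive control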
MITF inh: inhibitors of human MITF; O75030; 650,000 compounds, 0.91% hits; inhibition, % at 2.6 µM; AlphaScreen MITF homodimerization, bead proximity signal; in the data active means inhibition above about 50%;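 further: 0% = vehicle wells with protein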
FBW7 act: activators of human E3 ligase FBW7; 650,000 compounds, 0.13% hits; Q969H0; AlphaScreen FBW7–phospho-cyclin E peptide binding, activator screen; normalized activity (activation), % at 26.1 µM; in the data active means normalized activity above about 1.9%;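 further: purified mutant Fbw7 with reduced substrate affinity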
TEAD-YAP block: TEAD-YAP interaction inhibition; HEK-TIYL cells, TEAD-Gal4/YAP UAS-luciferase luminescence; inhibition, % at 9.12 µM; 640,000 compounds, 1.4% hits; in the data active means inhibition above about 32%;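 further: 0% = median of test compound wells and 100% = reference inhibitor wells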
* = called active by the depositor.

SMILES	GPR151 ag	MITF inh	FBW7 act	TEAD-YAP block
Cc1cccnc1NC(=S)NC(=O)c1ccccc1Br	0	10	0	-43
CCOc1ccc(N/C=C/C(=O)c2ccco2)c([N+](=O)[O-])c1	-1	-4	0	-42
COC(=O)C1=C(C)N(CC2CCCO2)C(=O)/C1=C\c1cccc(OC)c1OC (configuration not stated)	-2	4	0	-19
CCn1c(Cc2ccccc2)nnc1SCC(=O)Nc1cc(C)on1	-1	4	0	4
Cc1ccc(/C=C2/SC(N3CCN(C)CC3)=NC2=O)cc1	-1	58*	0	3
CN1/C(=C(\C#N)C(=O)CCl)Sc2ccccc21	-1	2	1	13
CCOc1ccc(C)cc1S(=O)(=O)Nc1ccc(F)cc1	-2	-1	0	-9
COCCNC(=O)CN(c1cccc(C(F)(F)F)c1)S(=O)(=O)c1ccccc1	0	15	0	-1
COCCN(Cc1cccnc1)C(Cc1ccccc1)C1CCN(Cc2cnn(C)c2)CC1 (configuration not stated)	2	-5	7.6*	6
CCn1nc(C)cc1C(=O)Nc1nc(-c2ccc(C(C)C)cc2)cs1	2	7	0	38*
O=C1NC(=O)C(=Cc2cccc(OCc3ccc([N+](=O)[O-])cc3)c2)C(=O)N1	-3	4	0	-13
CCN(CC)S(=O)(=O)c1cccc(C(=O)Nc2ccc(O)cc2)c1	-2	5	0	48*
CCC(Sc1nc2ccc(N3CCCCC3)cc2c(=O)n1Cc1ccccc1)C(=O)NCc1cccnc1 (configuration not stated)	2	13	0	0
CC(=O)c1c(C)[nH]c2ccccc2c1=O	1	-1	0	-6
CC(=O)c1cccc(-c2nc(NCc3ccccc3)c3ncn(-c4ccsc4)c3n2)c1	4	7	0	14
Oc1ccc(CCNc2nc(-c3ccccc3)nc3c2ncn3-c2ccccc2)cc1	2	6	0	-4
O=C(OC1CCCCC1=O)c1ccc(S(=O)(=O)NCc2ccco2)cc1 (configuration not stated)	0	14	0	0
N#C/C(=C\c1ccc(F)cc1)C(=O)Nc1ccc(S(N)(=O)=O)cc1	-1	7	0	0
CC1=CC(C)(C)N2C(=O)C(=O)c3cc(OC(=O)C4CCCO4)cc1c32 (configuration not stated)	0	12	0	57*
CCOC(=O)c1c(NC(=O)c2ccccc2Cl)sc2c1CC(C)(C)NC2(C)C	2	-3	0	-16
CCN1CCN(CCOc2ccc(C)cc2Br)CC1	1	24	0	0
CCc1ccc(C2C(C(=O)OC(C)C)=C(C)NC3=C2C(=O)CC(c2cccs2)C3)s1 (configuration not stated)	1	2	0	-8
COc1ccc(CCNC(=O)CSc2nc3ccsc3c(=O)n2CCCCC(=O)O)cc1OC	1	-10	0	8
CCc1ccc(C(=O)COC(=O)c2ccccc2[N+](=O)[O-])cc1	-2	13	1	55*
O=C(N/N=C/c1ccc(O)cc1O)c1ccc2c(c1)OCCO2	1	18	0	61*
SMILES	GPR151 ag	MITF inh	FBW7 act	TEAD-YAP block
CCOC(=O)C1=C(C)NC(=O)NC1c1ccccc1OC (configuration not stated)	-1	-3	0	10
COc1ccccc1/C=C/C1=NC(=C\c2ccccc2)/C(=O)O1	1	14	0	7
COc1cc(C(=O)N/N=C(C)/C=C/c2ccccc2)cc(OC)c1OC	1	15	0	64*
CC[C@@]1(O)C(=O)OCc2c1cc1n(c2=O)Cc2cc3cc(O)ccc3nc2-1	-1	12	0	84*
COc1ccc(S(=O)(=O)Nc2ccc(NC(C)=O)cc2)cc1Cl	0	-5	0	1
CS(=O)(=O)Nc1cccc(-c2cnc3c(Nc4ccc5[nH]ccc5c4)nccn23)c1	-1	18	0	90*
COC(=O)c1c(N)sc(C(=O)Nc2ccccc2C)c1C	-2	-22	0	24
CC(=O)c1c(C)oc2c1cc(NS(=O)(=O)c1ccc(Br)cc1)c1ccccc12	-2	24	1	47*
COC(=O)c1ccc2c(c1)C(=O)/C(=C/c1ccccc1OC)O2	2	-2	0	-3
COc1c(-c2cnn(C)c2)ccc2cnc(Nc3ccc(-n4cnc(N5CCOCC5)n4)cc3)nc12	-1	15	0	81*
COc1ccc(C(=O)N2CCN(c3ccc([N+](=O)[O-])c(NCCc4ccc(OC)c(OC)c4)c3)CC2)cc1Cl	-2	-1	0	59*
Cn1cc(-c2ccc(Nc3ncc4ccc(-c5cnn(CCN6CCOCC6)c5)cc4n3)cc2)cn1	0	3	0	51*
COc1ccc(CCNc2ccnc(N3CCOCC3)n2)cc1	2	-10	0	2

Source: PubChem
